Measured values: publication PMC7862700, “An all-to-all approach to the identification of sequence-specific readers for epigenetic DNA modifications on cytosine”

Columns and labels:
Assay in all cases: DAPPL (digital affinity profiling via proximity ligation, sequencing); 10 mM Tris-HCl pH 7.5, 50 mM NaCl, 1 mM DTT, 4% glycerol, room temperature, 30 min; GST-TFs on glutathione beads, 16-mer random dsDNA library, 0.1% formaldehyde crosslink after washing; high values mean tight binding
Conditions in all cases: protein: recombinant; tags: N-terminal GST; dsDNA, one strand shown
ERG = molecular target: T1, ERG (Homo sapiens, UniProt P11308 1-479)
T1 sequence: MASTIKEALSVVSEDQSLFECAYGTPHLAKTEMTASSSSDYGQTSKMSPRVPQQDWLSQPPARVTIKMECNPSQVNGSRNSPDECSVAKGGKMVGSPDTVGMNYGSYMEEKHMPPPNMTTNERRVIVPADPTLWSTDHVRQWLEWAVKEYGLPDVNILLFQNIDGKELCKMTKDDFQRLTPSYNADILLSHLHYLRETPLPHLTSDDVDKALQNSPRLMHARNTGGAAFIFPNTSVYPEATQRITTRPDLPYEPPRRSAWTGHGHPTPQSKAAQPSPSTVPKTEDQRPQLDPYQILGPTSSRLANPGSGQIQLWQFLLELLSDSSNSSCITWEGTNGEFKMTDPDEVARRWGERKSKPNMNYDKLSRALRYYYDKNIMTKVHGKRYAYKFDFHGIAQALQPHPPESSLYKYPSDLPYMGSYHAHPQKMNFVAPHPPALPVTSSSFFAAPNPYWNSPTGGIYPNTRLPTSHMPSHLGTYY
Procedure, shortened: (§1)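 A tag-only sample was pooled with DNA-barcoded human transcription factors that had been expressed in yeast as GST fusions and captured on glutathione beads. The pools were incubated for 30 min at room temperature with 200 nmole of a random double-stranded 16-mer DNA library in Tris/NaCl/DTT/glycerol buffer, then washed, crosslinked with 0.1% formaldehyde, proximity-ligated (BsaI/T4 ligase, 1 h, 37 °C), PCR-amplified and sequenced on an Illumina NextSeq500. Binding signal is each hexamer's read frequency for a factor divided by its frequency for the tag-only sample.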

ELF1 = ELF1 (Homo sapiens, UniProt P32519 1-619)
Sequence of ELF1 (P32519 whole entry): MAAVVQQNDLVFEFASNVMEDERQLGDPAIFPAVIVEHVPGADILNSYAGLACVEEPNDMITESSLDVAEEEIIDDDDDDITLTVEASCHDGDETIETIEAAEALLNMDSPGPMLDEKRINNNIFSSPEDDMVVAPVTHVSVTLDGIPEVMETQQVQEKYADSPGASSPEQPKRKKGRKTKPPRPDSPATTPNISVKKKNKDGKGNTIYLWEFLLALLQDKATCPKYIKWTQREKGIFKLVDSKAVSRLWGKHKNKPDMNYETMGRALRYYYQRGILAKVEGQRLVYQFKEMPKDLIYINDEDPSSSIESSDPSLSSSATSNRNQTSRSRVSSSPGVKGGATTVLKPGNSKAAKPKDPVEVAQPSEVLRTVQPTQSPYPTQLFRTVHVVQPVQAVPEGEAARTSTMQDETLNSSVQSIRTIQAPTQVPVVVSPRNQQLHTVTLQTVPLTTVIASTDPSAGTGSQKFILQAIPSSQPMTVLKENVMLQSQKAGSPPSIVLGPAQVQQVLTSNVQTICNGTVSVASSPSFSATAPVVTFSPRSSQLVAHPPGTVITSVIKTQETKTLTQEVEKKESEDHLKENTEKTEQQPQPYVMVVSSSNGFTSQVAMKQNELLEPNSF
Procedure, shortened: as §1

EHF = molecular target: T2, EHF (Homo sapiens, UniProt Q9NZC4 1-300)
T2 sequence: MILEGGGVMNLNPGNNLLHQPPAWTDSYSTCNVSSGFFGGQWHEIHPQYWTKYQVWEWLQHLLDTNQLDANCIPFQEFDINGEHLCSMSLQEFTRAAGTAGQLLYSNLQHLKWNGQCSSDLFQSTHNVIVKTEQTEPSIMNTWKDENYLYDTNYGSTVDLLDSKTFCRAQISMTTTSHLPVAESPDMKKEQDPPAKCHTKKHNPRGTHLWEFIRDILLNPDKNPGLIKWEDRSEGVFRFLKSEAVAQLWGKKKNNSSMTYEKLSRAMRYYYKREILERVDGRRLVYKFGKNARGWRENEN
Procedure, shortened: as §1

ETV5 = ETV5 (Homo sapiens, UniProt P41161 1-510)
Sequence of ETV5 (P41161 whole entry): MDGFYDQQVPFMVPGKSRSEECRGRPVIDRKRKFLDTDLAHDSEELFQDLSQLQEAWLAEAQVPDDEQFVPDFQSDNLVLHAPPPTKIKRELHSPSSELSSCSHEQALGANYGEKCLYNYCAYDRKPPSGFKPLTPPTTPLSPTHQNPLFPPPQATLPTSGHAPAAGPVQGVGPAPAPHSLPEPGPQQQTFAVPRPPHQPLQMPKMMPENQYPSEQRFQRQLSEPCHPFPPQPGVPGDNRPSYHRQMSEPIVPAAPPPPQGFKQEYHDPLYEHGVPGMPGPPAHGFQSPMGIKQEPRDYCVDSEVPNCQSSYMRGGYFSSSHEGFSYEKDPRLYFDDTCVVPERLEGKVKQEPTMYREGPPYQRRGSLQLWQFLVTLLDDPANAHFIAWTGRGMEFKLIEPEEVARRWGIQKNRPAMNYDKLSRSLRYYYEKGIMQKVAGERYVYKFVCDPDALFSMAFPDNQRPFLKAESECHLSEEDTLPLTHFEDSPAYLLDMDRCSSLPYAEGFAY
Procedure, shortened: as §1

ELK4 = molecular target: T3, ELK4 (Homo sapiens, UniProt P28324-2 1-405)
T3 sequence: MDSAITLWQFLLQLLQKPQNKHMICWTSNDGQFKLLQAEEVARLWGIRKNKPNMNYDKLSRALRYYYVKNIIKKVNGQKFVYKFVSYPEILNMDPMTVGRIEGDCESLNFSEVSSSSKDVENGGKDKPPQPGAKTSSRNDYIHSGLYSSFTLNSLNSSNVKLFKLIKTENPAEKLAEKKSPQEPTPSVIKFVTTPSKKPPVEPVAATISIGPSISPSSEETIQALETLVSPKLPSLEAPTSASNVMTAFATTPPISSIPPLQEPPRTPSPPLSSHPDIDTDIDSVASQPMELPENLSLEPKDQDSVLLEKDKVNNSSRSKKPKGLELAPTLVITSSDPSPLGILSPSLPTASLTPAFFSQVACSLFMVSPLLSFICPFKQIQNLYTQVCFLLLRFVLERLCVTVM
Procedure, shortened: as §1

ETV1 = ETV1 (Homo sapiens, UniProt P50549 1-477)
Sequence of ETV1 (P50549 whole entry): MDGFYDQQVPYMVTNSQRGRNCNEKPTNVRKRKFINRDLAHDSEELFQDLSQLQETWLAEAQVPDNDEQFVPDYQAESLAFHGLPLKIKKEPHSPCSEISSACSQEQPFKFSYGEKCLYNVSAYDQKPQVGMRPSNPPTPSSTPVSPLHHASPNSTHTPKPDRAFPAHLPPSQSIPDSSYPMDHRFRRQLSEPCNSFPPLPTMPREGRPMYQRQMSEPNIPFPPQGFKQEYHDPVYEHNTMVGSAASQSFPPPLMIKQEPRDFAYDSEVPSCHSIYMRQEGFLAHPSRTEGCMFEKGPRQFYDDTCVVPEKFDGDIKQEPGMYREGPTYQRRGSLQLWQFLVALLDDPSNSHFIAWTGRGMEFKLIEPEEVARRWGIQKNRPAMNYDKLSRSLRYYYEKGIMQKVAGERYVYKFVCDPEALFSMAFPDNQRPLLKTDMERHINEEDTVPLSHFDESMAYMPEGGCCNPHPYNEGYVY
Procedure, shortened: as §1

ERF = molecular target: T4, ERF (Homo sapiens, UniProt P50548 1-548)
T4 sequence: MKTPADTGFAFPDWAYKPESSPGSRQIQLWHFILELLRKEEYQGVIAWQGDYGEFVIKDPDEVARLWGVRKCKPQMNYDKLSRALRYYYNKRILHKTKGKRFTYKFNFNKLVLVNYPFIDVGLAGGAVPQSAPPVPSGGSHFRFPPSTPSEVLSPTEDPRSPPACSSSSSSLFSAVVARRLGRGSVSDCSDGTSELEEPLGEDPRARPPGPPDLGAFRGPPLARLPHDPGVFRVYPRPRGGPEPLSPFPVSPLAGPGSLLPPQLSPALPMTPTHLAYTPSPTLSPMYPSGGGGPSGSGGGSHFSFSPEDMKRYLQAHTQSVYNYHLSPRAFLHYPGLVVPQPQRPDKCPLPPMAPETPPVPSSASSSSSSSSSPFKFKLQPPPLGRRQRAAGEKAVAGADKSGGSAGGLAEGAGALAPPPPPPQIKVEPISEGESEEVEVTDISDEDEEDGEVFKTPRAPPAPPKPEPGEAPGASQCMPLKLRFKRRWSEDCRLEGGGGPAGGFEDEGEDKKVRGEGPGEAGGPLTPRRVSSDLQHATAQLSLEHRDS
Procedure, shortened: as §1

ETV3L = molecular target: T5, ETV3L (Homo sapiens, UniProt Q6ZN32 1-361)
T5 sequence: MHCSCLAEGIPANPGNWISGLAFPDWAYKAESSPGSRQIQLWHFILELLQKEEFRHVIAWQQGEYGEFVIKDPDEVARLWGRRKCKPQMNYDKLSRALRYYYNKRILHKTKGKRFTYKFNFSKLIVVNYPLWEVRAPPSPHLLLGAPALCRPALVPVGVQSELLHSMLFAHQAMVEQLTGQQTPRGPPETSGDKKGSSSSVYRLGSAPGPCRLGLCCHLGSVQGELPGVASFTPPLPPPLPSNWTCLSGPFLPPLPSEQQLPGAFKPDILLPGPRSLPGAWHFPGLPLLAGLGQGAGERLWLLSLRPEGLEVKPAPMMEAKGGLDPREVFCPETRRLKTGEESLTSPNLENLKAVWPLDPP
Procedure, shortened: as §1

ETS2 = molecular target: T6, ETS2 (Homo sapiens, UniProt P15036 1-469)
T6 sequence: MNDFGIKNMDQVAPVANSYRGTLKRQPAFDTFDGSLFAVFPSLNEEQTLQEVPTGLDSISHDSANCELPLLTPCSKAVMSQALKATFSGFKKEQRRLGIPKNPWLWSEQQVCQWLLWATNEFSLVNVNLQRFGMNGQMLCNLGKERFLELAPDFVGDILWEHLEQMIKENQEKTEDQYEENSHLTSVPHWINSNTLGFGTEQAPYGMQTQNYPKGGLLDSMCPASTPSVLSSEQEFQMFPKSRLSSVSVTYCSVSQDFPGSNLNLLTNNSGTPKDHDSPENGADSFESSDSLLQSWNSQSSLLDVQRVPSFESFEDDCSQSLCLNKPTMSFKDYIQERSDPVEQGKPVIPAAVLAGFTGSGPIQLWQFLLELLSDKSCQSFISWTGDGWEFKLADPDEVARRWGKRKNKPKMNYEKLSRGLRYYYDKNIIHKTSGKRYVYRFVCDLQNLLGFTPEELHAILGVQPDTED
Procedure, shortened: as §1

SPDEF = molecular target: T7, SPDEF (Homo sapiens, UniProt O95238 1-335)
T7 sequence: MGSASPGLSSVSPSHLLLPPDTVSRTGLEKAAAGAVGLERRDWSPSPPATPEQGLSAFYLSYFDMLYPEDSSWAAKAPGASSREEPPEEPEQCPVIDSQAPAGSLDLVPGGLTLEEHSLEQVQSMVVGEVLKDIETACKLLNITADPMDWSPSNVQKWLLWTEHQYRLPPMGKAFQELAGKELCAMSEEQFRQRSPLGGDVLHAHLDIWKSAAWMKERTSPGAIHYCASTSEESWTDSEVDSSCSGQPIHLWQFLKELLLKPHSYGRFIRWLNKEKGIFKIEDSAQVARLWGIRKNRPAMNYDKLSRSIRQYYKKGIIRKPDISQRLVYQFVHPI
Procedure, shortened: as §1

ETV7 = molecular target: T8, ETV7 (Homo sapiens, UniProt Q9Y603 1-341)
T8 sequence: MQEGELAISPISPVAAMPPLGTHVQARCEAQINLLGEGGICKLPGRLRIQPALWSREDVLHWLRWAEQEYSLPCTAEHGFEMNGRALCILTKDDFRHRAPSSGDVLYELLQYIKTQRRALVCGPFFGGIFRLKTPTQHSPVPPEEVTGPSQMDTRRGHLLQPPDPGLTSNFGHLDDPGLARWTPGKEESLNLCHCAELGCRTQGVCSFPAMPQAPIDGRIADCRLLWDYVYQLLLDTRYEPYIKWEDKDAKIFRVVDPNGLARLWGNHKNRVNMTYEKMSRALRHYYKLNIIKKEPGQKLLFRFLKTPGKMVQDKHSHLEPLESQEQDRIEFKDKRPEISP
Procedure, shortened: as §1

ETV6 = ETV6 (Homo sapiens, UniProt P41212 1-452)
Sequence of ETV6 (P41212 whole entry): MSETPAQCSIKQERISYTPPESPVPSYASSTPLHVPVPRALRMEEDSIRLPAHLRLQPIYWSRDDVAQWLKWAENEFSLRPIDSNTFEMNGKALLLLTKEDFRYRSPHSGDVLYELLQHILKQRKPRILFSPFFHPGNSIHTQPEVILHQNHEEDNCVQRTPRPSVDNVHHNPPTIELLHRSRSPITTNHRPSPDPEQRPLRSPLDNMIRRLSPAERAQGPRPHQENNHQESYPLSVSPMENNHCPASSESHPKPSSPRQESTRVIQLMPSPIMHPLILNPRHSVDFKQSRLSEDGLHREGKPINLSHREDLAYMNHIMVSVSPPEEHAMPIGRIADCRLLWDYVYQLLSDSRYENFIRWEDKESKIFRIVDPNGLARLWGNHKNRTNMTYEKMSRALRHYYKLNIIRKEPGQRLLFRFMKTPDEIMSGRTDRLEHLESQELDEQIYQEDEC
Procedure, shortened: as §1

TCACGG was tested, and the binding signal (ERG) was 1.02 fold enrichment (6-mer frequency, TF over GST control), the binding signal (ELF1) was 1.06 fold enrichment (6-mer frequency, TF over GST control) and the binding signal (EHF) was 1.08 fold enrichment (6-mer frequency, TF over GST control). For the same sequence, the binding signal (ETV5) was 1.04 fold enrichment (6-mer frequency, TF over GST control), the binding signal (ELK4) was 1.02 fold enrichment (6-mer frequency, TF over GST control) and the binding signal (ETV1) was 1.09 fold enrichment (6-mer frequency, TF over GST control). For the same sequence, the binding signal (ERF) was 1.06 fold enrichment (6-mer frequency, TF over GST control), the binding signal (ETV3L) was 1.02 fold enrichment (6-mer frequency, TF over GST control) and the binding signal (ETS2) was 1.04 fold enrichment (6-mer frequency, TF over GST control). The binding signal (SPDEF) was 1.1 fold enrichment (6-mer frequency, TF over GST control), the binding signal (ETV7) was 1.04 fold enrichment (6-mer frequency, TF over GST control) and the binding signal (ETV6) was 1.05 fold enrichment (6-mer frequency, TF over GST control).
